Results filed as inconclusive are left out. Calls of active or inactive are those of the source. How the source made its calls, unless noted: active means hit-call score of the fitted dose curve at least 0.9, where 1 is the maximum; inactive means score below 0.9.
What was measured:
[1] = ATG_RORE_CIS: Attagene CIS-FACTORIAL HepG2 Assay for human RAR-related Orphan Receptor Element (RORE) (AID 2282959); details: HepG2 Attagene cis-factorial RORE reporter, mRNA; actives raise or lower the signal
Outline: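 Endogenous factor activity at a cis response element is read as reporter transcript levels in HepG2 cells, 24 h post-dose. Transcripts are quantified by RT-PCR with capillary electrophoresis, and data fitted in both directions against DMSO.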

[2] = ATG_Sox_CIS: Attagene CIS-FACTORIAL HepG2 Assay for human SRY-box transcription factor (SOX) (AID 2282960); details: HepG2 Attagene cis-factorial SOX reporter, mRNA; actives raise or lower the signal
Outline: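 Measures mRNA induction of a SOX1-associated reporter in HepG2 after 24 h dosing. Fluorescently labelled RT-PCR fragments are separated by capillary electrophoresis, and gain or loss relative to DMSO control is fitted.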

[3] = molecular target: Transcription factor Sp1 (Homo sapiens) (UniProt P08047); test: ATG_Sp1_CIS: Attagene CIS-FACTORIAL HepG2 Assay for human Specificity Protein 1 (Sp1) (AID 2282961); details: HepG2 Sp1 cis-reporter transcription, actives raise or lower the signal
Chain of Transcription factor Sp1 (Homo sapiens) (P08047 whole entry, looked up): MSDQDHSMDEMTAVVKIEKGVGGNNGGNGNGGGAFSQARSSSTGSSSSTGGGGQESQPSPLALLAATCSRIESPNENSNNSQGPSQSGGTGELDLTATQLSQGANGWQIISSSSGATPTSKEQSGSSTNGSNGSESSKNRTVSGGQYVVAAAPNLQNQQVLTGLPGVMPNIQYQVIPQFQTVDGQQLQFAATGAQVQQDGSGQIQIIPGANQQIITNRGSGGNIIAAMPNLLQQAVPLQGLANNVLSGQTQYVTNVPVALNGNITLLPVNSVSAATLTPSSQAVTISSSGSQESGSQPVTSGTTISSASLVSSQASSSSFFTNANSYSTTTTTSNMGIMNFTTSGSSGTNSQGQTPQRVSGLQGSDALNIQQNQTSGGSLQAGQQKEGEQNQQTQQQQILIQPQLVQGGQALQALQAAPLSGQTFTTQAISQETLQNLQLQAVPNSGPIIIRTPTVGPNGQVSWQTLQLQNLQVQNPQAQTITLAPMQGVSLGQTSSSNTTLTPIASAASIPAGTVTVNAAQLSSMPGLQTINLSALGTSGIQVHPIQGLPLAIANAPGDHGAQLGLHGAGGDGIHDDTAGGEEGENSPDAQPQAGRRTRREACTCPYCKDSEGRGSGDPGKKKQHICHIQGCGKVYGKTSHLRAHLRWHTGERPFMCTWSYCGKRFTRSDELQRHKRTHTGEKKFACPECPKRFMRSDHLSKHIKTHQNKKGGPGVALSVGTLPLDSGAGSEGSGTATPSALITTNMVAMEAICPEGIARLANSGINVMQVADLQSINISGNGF
Outline: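 Cells: HepG2, transiently transfected with cis-regulated multiplexed reporters. Exposure: 24 h. Detection: reporter transcripts amplified, fluorescently labeled, restriction-digested and sized by capillary electrophoresis. Analysis: bidirectional fit relative to DMSO.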

[4] = ATG_SREBP_CIS: Attagene CIS-FACTORIAL HepG2 Assay for human Sterol Regulatory Element Binding (SREBP) (AID 2282962); details: HepG2 Attagene cis-factorial SREBP reporter, mRNA; actives raise or lower the signal
Outline: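 Transfected HepG2 (cis-regulated reporter library, endogenous TFs) → compound 24 h → total RNA → oligo(dT) RT → reporter-specific PCR → FAM primer extension, HpaI cut → CE fluorescence. Fit bidirectional vs DMSO.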

[5] = molecular target: Signal transducer and activator of transcription 3 (Homo sapiens) (UniProt P40763); test: ATG_STAT3_CIS: Attagene CIS-FACTORIAL HepG2 Assay for human Signal Transducer and Activator of Transcription 3 (STAT3) (AID 2282963); details: HepG2, Attagene cis-factorial STAT3 reporter transcription; actives raise or lower the signal
Chain of Signal transducer and activator of transcription 3 (Homo sapiens) (P40763 whole entry, looked up): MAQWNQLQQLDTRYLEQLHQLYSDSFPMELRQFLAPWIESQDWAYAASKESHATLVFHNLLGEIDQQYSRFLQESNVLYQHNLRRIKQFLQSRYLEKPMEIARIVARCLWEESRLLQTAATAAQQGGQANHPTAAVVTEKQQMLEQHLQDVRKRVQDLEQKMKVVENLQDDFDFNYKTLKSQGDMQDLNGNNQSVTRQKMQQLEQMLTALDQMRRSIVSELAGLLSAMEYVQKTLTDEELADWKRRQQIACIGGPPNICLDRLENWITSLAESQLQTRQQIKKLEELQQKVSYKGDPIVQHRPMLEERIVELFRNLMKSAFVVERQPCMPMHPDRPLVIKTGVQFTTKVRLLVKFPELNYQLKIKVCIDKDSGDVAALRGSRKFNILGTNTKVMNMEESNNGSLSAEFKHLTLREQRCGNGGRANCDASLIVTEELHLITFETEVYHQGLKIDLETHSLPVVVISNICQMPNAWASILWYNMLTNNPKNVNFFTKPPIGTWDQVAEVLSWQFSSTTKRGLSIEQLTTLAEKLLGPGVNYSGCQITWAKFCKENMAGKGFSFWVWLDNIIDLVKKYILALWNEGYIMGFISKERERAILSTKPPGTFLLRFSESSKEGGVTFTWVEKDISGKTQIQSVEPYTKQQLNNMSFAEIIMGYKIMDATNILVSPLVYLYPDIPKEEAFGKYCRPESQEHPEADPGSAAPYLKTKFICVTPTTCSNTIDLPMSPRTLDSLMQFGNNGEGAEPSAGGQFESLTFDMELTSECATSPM
Outline: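 HepG2 cells transiently transfected with cis-element-driven multiple reporter transcription units; after 24 h chemical exposure, reporter mRNA measured by RT-PCR, 6-FAM primer-extension labelling, HpaI digestion and capillary electrophoresis. Bidirectional fitting versus DMSO baseline.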

[6] = ATG_TA_CIS: Attagene CIS-FACTORIAL HepG2 Assay for human TA Basal Promoter (AID 2282964); details: HepG2 Attagene CIS-factorial TA basal promoter reporter; actives raise or lower the signal
Outline: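 Background-control readout: TA basal promoter reporter mRNA, fitted in both directions relative to DMSO. Measured by RT-PCR and capillary electrophoresis 24 hours after treating HepG2 human liver cells transiently carrying multiplexed cis-regulated reporter constructs.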

[7] = ATG_TCF_b_cat_CIS: Attagene CIS-FACTORIAL HepG2 Assay for human T-Cell-Factor with beta-catenin (TCF/b-cat) (AID 2282965); details: HepG2 TCF/beta-catenin cis-reporter transcription, actives raise or lower the signal
Outline: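 HepG2 cells transiently transfected with multiple cis-promoter-regulated reporter transcription units, so endogenous transcription factor activity is measured. Reporter mRNA read 24 hours after dosing by RT-PCR, fluorescent labelling and capillary electrophoresis; bidirectional fitting against DMSO.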

[8] = ATG_TAL_CIS: Attagene CIS-FACTORIAL HepG2 Assay for human TAL Basal Promoter (AID 2282966); details: HepG2 Attagene cis-factorial TAL promoter reporter; actives raise or lower the signal;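 further: background control endpoint measuring basal TAL promoter reporter mRNA not a specific factor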
Outline: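 HepG2 cells transiently transfected with multiplexed cis-promoter reporter units, dosed 24 h. Reporter mRNA quantified by RT-PCR, 6-FAM labelling, HpaI digestion and capillary electrophoresis; TAL basal promoter serves as background control, fitted bidirectionally versus DMSO.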

[9] = ATG_TGFb_CIS: Attagene CIS-FACTORIAL HepG2 Assay for human Transforming Growth Factor (TGF) (AID 2282967); details: HepG2 Attagene CIS TGFb reporter, mRNA transcription; actives raise or lower the signal
Outline: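 Endogenous TGFB1-linked transcription factor activity read as reporter mRNA via RT-PCR and capillary electrophoresis, 24 h after dosing transiently transfected HepG2 cells. Gain or loss of signal fitted relative to DMSO.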

[10] = molecular target: Estrogen receptor (Homo sapiens) (UniProt P03372); test: ATG_ERa_TRANS: Attagene TRANS-FACTORIAL HepG2 Assay for human Estrogen Receptor alpha (ERa) (AID 2282970; active means hit-call score of the fitted dose curve at least 0.9, where 1 is the maximum); details: HepG2 Attagene TRANS ERa GAL4 reporter, mRNA
Chain of Estrogen receptor (Homo sapiens) (P03372 whole entry, looked up, the tested form may be a part): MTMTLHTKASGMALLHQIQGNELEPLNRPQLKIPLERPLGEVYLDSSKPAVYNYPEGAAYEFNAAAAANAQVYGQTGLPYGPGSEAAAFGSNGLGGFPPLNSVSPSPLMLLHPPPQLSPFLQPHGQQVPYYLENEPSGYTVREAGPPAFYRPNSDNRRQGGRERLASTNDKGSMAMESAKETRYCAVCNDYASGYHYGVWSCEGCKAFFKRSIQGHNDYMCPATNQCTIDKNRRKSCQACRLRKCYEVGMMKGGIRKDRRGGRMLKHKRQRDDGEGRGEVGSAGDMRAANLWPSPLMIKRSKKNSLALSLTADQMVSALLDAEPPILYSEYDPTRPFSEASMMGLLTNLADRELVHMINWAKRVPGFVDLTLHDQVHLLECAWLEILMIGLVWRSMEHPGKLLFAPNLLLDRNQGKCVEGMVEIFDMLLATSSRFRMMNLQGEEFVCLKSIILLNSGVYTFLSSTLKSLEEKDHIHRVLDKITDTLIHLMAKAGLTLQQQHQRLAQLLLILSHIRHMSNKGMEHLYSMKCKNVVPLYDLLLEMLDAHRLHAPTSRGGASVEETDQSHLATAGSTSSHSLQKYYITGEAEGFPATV
Outline: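 HepG2 cells transiently transfected with multiplexed GAL4-UAS reporter units read out chimeric NR-Gal4 activity. After 24 h compound exposure, reporter mRNA was quantified by RT-PCR, 6-FAM labeling, HpaI digestion and capillary electrophoresis, relative to DMSO.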

[11] = molecular target: X-box-binding protein 1 (Homo sapiens) (UniProt P17861); test: ATG_Xbp1_CIS: Attagene CIS-FACTORIAL HepG2 Assay for human X-box Binding Protein 1 (XBP1) (AID 2282972); details: HepG2 XBP1 cis-element reporter, Attagene multiplex; actives raise or lower the signal
Chain of X-box-binding protein 1 (Homo sapiens) (P17861 whole entry, looked up): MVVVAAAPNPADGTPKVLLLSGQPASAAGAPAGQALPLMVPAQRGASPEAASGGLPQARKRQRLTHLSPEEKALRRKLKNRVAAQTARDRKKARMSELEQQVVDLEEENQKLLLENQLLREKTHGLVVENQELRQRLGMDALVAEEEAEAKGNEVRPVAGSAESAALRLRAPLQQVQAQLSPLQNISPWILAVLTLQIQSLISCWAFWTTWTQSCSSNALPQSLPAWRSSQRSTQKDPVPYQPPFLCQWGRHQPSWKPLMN
Outline: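 HepG2, transient MRTU transfection (cis-promoter driven), 24 h compound exposure. Total RNA → oligo(dT) RT → PCR → 6-FAM labeling → HpaI cut → CE. Bidirectional fit vs DMSO.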

[12] = molecular target: Androgen receptor (Homo sapiens) (UniProt P10275); test: ATG_AR_TRANS: Attagene TRANS-FACTORIAL HepG2 Assay for human Androgen Receptor (AR) (AID 2282973; active means hit-call score of the fitted dose curve at least 0.9, where 1 is the maximum); details: HepG2 Attagene TRANS-FACTORIAL AR reporter transcription
Chain of Androgen receptor (Homo sapiens) (P10275 whole entry, looked up, the tested form may be a part): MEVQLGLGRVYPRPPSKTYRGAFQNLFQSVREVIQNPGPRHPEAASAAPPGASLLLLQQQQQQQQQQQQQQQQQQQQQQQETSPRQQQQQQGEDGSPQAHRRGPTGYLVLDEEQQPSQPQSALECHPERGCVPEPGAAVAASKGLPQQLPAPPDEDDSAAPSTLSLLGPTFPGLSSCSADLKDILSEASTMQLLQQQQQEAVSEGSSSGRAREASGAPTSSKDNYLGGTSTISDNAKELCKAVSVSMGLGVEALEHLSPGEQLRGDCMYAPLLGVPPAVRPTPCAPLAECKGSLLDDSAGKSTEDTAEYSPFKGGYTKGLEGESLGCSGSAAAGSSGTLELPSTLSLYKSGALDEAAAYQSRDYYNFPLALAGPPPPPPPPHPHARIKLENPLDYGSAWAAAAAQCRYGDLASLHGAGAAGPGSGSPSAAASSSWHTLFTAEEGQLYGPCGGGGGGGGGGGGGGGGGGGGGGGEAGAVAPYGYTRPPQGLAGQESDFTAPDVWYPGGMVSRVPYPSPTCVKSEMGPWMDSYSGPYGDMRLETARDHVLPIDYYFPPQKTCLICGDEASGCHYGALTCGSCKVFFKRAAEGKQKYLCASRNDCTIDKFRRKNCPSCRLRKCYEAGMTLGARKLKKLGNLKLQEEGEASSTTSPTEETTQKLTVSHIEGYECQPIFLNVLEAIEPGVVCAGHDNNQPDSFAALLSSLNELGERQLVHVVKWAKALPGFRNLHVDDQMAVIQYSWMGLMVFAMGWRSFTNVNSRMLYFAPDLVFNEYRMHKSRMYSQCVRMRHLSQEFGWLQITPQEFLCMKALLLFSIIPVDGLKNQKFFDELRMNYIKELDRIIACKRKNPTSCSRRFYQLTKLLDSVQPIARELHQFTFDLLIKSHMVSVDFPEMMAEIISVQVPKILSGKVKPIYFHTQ
Outline: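 HepG2 cells transiently transfected with AR-Gal4 chimera and GAL4-UAS reporter units; chemical exposure 24 h. Reporter mRNA quantified by RT-PCR with fluorescent labelling and capillary electrophoresis; gain-of-signal fitted against DMSO.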

[13] = ATG_M_19_TRANS: Attagene TRANS-FACTORIAL HepG2 Assay for M19 Transcription Factor (Internal Marker) (AID 2282974; active means hit-call score of the fitted dose curve at least 0.9, where 1 is the maximum); details: HepG2 Attagene TRANS-FACTORIAL M19 internal marker reporter
Outline: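 Reporter mRNA induction was measured in transfected HepG2 cells 24 h after dosing. Endpoint fitted upward relative to DMSO and serves as a background control within the multiplexed TRANS panel.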

[14] = molecular target: Glucocorticoid receptor (Homo sapiens) (UniProt P04150); test: ATG_GR_TRANS: Attagene TRANS-FACTORIAL HepG2 Assay for human Glucocorticoid Receptor (GR) (AID 2282978; active means hit-call score of the fitted dose curve at least 0.9, where 1 is the maximum;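 further: activators score as hits since higher reporter transcript over DMSO is fitted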); details: HepG2 Attagene TRANS GR reporter, mRNA transcription
Chain of Glucocorticoid receptor (Homo sapiens) (P04150 whole entry, looked up, the tested form may be a part): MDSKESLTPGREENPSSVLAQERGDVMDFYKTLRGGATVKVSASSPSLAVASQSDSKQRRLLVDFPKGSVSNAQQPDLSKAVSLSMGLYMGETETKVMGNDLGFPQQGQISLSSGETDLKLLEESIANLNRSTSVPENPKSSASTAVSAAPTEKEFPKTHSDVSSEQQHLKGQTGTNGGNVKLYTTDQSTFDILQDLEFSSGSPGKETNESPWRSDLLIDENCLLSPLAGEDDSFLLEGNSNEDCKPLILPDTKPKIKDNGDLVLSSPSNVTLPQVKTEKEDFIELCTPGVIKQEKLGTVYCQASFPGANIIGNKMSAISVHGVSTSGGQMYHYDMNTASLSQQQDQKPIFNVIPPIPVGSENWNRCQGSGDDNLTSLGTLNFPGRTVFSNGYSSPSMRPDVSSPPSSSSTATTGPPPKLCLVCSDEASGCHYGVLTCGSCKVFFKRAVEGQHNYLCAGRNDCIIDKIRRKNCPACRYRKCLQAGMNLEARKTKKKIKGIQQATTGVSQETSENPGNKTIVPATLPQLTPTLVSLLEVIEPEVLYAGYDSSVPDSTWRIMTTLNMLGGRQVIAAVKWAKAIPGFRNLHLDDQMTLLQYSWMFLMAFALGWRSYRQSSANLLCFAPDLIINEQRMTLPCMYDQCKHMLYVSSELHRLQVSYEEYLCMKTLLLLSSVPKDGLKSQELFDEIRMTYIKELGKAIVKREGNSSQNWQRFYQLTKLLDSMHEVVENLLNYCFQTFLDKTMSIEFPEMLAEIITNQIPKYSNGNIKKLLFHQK
Outline: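 Reporter transcript levels, detected by fluorescence after RT-PCR and capillary electrophoresis, served as the endpoint. HepG2 cells bearing transfected GAL4-UAS reporters responsive to NR-GAL4 chimeras were incubated with compound 24 h; DMSO defined baseline.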

[15] = ATG_VDRE_CIS: Attagene CIS-FACTORIAL HepG2 Assay for human Vitamin D Receptor Element (VDRE) (AID 2282968); details: HepG2 VDRE cis-reporter transcription, actives raise or lower the signal
Outline: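 HepG2 cells transiently transfected with cis-element reporter units, dosed 24 h; reporter mRNA measured by RT-PCR, 6-FAM labeling, HpaI digestion and capillary electrophoresis. Activity fitted bidirectionally against DMSO baseline.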

[16] = molecular target: Nuclear receptor subfamily 1 group I member 3 (Homo sapiens) (UniProt Q14994); test: ATG_CAR_TRANS: Attagene TRANS-FACTORIAL HepG2 Assay for human Constitutive Androstane Receptor (CAR) (AID 2282969; active means hit-call score of the fitted dose curve at least 0.9, where 1 is the maximum;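 further: activators raise reporter mRNA above DMSO so AC50 marks induction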); details: HepG2 Attagene TRANS-FACTORIAL CAR reporter
Chain of Nuclear receptor subfamily 1 group I member 3 (Homo sapiens) (Q14994 whole entry, looked up, the tested form may be a part): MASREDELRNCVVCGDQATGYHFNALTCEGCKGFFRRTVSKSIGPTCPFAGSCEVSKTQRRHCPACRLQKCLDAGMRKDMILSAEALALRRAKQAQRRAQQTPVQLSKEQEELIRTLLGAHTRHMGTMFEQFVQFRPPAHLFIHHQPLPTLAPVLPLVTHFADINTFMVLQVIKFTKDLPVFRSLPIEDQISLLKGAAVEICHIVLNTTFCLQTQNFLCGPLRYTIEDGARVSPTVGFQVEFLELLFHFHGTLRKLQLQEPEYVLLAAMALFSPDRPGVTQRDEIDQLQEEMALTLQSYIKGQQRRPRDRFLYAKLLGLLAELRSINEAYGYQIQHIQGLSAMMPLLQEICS
Outline: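 HepG2 cells transiently transfected with multiplexed GAL4-UAS reporter units expressing chimeric NR-Gal4 proteins; compound exposure 24 h. Reporter mRNA measured by RT-PCR, 6-FAM labelling, HpaI digestion and capillary electrophoresis; gain-of-signal fitted against DMSO baseline.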

[17] = molecular target: Steroid hormone receptor ERR1 (Homo sapiens) (UniProt P11474); test: ATG_ERRa_TRANS: Attagene TRANS-FACTORIAL HepG2 Assay for human Estrogen-Related Receptor alpha (ERRa) (AID 2282971; active means hit-call score of the fitted dose curve at least 0.9, where 1 is the maximum); details: HepG2 Attagene TRANS reporter, ERRa transactivation
Outline: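 HepG2 cells transiently transfected with GAL4-UAS reporter units and chimeric NR-Gal4 constructs; after 24 hour compound incubation, reporter mRNA quantified by RT-PCR, fluorescent labelling and capillary electrophoresis, gain of signal versus DMSO.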

[18] = ATG_GAL4_TRANS: Attagene TRANS-FACTORIAL HepG2 Assay for GAL4 (Internal Marker) (AID 2282976; active means hit-call score of the fitted dose curve at least 0.9, where 1 is the maximum); details: HepG2 Attagene TRANS GAL4 internal marker reporter
Outline: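 Background-control readout: GAL4-UAS reporter transcript in transiently transfected HepG2 cells after 24 h compound exposure. Measured by RT-PCR, 6-FAM primer extension, HpaI digest and capillary electrophoresis; gain-of-signal fit versus DMSO.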

[19] = molecular target: Estrogen-related receptor gamma (Homo sapiens) (UniProt P62508); test: ATG_ERRg_TRANS: Attagene TRANS-FACTORIAL HepG2 Assay for human Estrogen-Related Receptor gamma (ERRg) (AID 2282977; active means hit-call score of the fitted dose curve at least 0.9, where 1 is the maximum;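 further: hits increase reporter signal over DMSO so potencies reflect activators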); details: HepG2 Attagene TRANS reporter, ERRg transactivation
Chain of Estrogen-related receptor gamma (Homo sapiens) (P62508 whole entry, looked up, the tested form may be a part): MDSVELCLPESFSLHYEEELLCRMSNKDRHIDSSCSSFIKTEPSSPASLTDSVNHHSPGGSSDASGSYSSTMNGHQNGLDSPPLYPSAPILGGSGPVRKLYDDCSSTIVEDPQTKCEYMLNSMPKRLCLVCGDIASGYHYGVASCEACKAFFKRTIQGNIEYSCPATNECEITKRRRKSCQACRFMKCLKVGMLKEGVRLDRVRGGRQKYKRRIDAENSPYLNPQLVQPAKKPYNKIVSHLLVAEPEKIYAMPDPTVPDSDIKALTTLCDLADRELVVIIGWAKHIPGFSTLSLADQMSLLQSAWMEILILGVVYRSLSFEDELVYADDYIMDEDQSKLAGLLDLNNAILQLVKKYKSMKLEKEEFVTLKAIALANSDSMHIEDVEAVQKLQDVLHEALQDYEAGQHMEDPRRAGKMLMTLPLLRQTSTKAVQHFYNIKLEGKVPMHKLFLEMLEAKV
Outline: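 HepG2 cells transiently transfected with multiplexed GAL4-UAS reporter units and chimeric NR-Gal4 constructs were exposed to test chemicals for 24 h. Reporter mRNA was measured by RT-PCR, 6-FAM primer extension, HpaI digestion and capillary electrophoresis; gain-of-signal versus DMSO.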

Measured: AC50

CCC(=O)C(CC(C)N(C)C)(c1ccccc1)c1ccccc1 (stereo not given)
inactive: [1] | [2] | [3] | [5] | [6] | [7] | [8] | [9] | [10] | [11] | [12] | [13] | [14]
active: [4] 14.2 µM

CCN(CC)C(=O)Cl
active: [9] 0.104 µM | [10] 15.9 µM
inactive: [1] | [2] | [3] | [4] | [5] | [6] | [7] | [15] | [16] | [17] | [11] | [18] | [19]

Nc1ccc(-c2ccc(N)c(Cl)c2)cc1Cl
inactive: [2] | [3] | [4] | [5] | [6] | [8] | [11] | [13] | [14]
active: [1] 24.3 µM | [7] 4.63 µM | [15] 37.6 µM | [10] 2.04 µM

ClCC(Cl)CCl
inactive: [1] | [2] | [3] | [4] | [5] | [6] | [7] | [9] | [15] | [11] | [13] | [18] | [19] | [14]

CCOP(=S)(OCC)Oc1nc(Cl)c(Cl)cc1Cl
active: [3] 65.3 µM | [4] 68.1 µM | [15] 5.83 µM | [10] 26.9 µM | [11] 100 µM
inactive: [1] | [2] | [5] | [6] | [7] | [9] | [16] | [12] | [13] | [14]

[O-][Cl+2]([O-])O
inactive: [2] | [3] | [4] | [5] | [6] | [7] | [9] | [15] | [16] | [11] | [18]

O=C(OC1CCCCC1)c1ccccc1C(=O)OC1CCCCC1
active: [1] 8.39 µM | [6] 29.1 µM | [9] 62.1 µM | [15] 2.82 µM | [10] 3.1 µM
inactive: [2] | [3] | [4] | [5] | [7] | [11] | [14]

COc1cc2c(cc1OC)[C@@]13CCN4CC5=CCO[C@H]6CC(=O)N2[C@H]1[C@H]6[C@H]5C[C@H]43
inactive: [1] | [2] | [3] | [4] | [5] | [6] | [7] | [8] | [15] | [10] | [11] | [13]

CCOP(=S)(OCC)SCCS(=O)(=O)CC
inactive: [1] | [2] | [3] | [4] | [5] | [6] | [7] | [9] | [15] | [10] | [17] | [11] | [13] | [19] | [14]

Cc1ccccc1N
inactive: [1] | [2] | [3] | [4] | [5] | [6] | [7] | [9] | [11] | [13] | [18]

ClC1(Cl)C2(Cl)C3(Cl)C4(Cl)C(Cl)(Cl)C5(Cl)C3(Cl)C1(Cl)C5(Cl)C24Cl (stereo not given)
inactive: [2] | [3] | [4] | [5] | [6] | [7] | [9] | [15] | [11] | [18] | [19]

CN(C)N=O
inactive: [1] | [2] | [3] | [4] | [5] | [6] | [7] | [8] | [15] | [16] | [11] | [13] | [18] | [14]

C=CC(=O)N(C)C
inactive: [1] | [2] | [3] | [4] | [5] | [6] | [7] | [8] | [15] | [11] | [13] | [18] | [19]

Cc1cc(=O)[nH]o1
inactive: [1] | [2] | [3] | [4] | [5] | [6] | [7] | [8] | [9] | [10] | [11] | [12] | [18] | [14]

C1CCC(NC2CCCCC2)CC1
inactive: [1] | [2] | [3] | [4] | [5] | [6] | [7] | [9] | [15] | [11] | [13]
active: [10] 59.7 µM

C=C(C)C#N
inactive: [1] | [2] | [3] | [4] | [5] | [6] | [7] | [9] | [15] | [10] | [11] | [13] | [18]

C[C@H]1CCCC(=O)CCC/C=C/c2cc(O)cc(O)c2C(=O)O1
inactive: [1] | [2] | [3] | [4] | [5] | [6] | [7] | [8] | [11] | [12]
active: [10] 0.00409 µM

Source: PubChem BioAssay (EPA / NIEHS)
